Active and inactive are the calls of the source.
Key:
Albumin (Bos taurus) = Albumin (Bos taurus) (UniProt P02769); test: bovine serum albumin binders on microarray, profiling panel, artefact control for SMM control protein annotation, biochemical, small-molecule microarray, Alexa647 label, 635/667 nm fluorescence (AID 1118); settings: BSA-A647 binding, fluorescence 635 nm, higher = more signal;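 further: score merges 667 nm emission intensity and signal-to-noise per printed compound spot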
[1] = small-molecule microarray binders of probe aXIP, primary screen, biochemical, NeuroSMM set, 635/667 nm fluorescence (AID 1119); settings: higher = more signal, called active from +8 up or from −8 down;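 further: probe is the protein aXip251-270 applied at 1 µg/mL to compound-printed slides; binding of probe to printed compounds measured as 667 nm fluorescence plus signal to noise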
[2] = small-molecule binders of probe aNOTCH3, primary screen, biochemical, small-molecule microarray, 635/667 nm fluorescence (AID 1120); settings: higher = more signal;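 further: probe is a biotin-tagged antibody raised against NOTCH3 rather than NOTCH3 protein; score merges spot fluorescence near 667 nm with spot signal to noise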
[3] = small-molecule binders of probe aNOTCH2, primary screen, biochemical, small-molecule microarray, 635/667 nm fluorescence (AID 1121); settings: higher = more signal;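 further: score merges feature fluorescence read at 667 nm with its signal to noise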
[4] = molecular target: Carbonic anhydrase 2 (Homo sapiens) (UniProt P00918); test: CAII small-molecule binders, profiling panel, biochemical, small-molecule microarray, Alexa647-labelled CAII (AID 1122); settings: CAII-A647 binding fluorescence, higher = more signal
[5] = COS7 lysate on small-molecule microarray, probe aHis, 635 nm (AID 1123); settings: COS7 cell lysate, fluorescence, higher = more signal;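 further: z-score combines 667nm fluorescence intensity with signal-to-noise per printed compound spot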
[6] = compound binding in COS7 lysate, probe aLAP1, primary screen, cell lysate, small-molecule microarray (AID 1124); settings: probe aLAP1, fluorescence, higher = more signal;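 further: lysate comes from COS7 cells expressing LAP1 and is applied at 0.3 µg/mL; score merges spot fluorescence near 667 nm with signal-to-noise over triplicate slides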
Sam68 (KHDRBS1) = test: Sam68 small-molecule binders, primary screen, biochemical, small-molecule microarray, 635 nm fluorescence (AID 1125); settings: small-molecule microarray binding, higher = more signal;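 further: score merges 667 nm channel intensity with signal to noise over triplicate slides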
[7] = system: Chordin-like protein 2 (CHRDL2); test: CHRDL2 small-molecule binders, primary screen, biochemical, small-molecule microarray, 635 nm fluorescence (AID 1126); settings: small-molecule microarray binding, fluorescence 635 nm; higher = more signal;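 further: printed compound slides probed with Chrdl2 protein at 4 µg/mL for 1 h at 4 C; score merges 667 nm emission intensity with signal to noise over three replicate slides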
[8] = molecular target: Concanavalin-A (Canavalia ensiformis) (UniProt P02866); test: ConA small-molecule binders, primary screen, artefact control for SMM control protein annotation, biochemical, small-molecule microarray, Alexa647 label, 635 nm (AID 1127); settings: ConA-A647 binding fluorescence, higher = more signal;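 further: z combines 667 nm emission intensity with signal-to-noise across three replicate slides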
Concanavalin-A (Canavalia ensiformis), sequence (P02866 whole entry, looked up): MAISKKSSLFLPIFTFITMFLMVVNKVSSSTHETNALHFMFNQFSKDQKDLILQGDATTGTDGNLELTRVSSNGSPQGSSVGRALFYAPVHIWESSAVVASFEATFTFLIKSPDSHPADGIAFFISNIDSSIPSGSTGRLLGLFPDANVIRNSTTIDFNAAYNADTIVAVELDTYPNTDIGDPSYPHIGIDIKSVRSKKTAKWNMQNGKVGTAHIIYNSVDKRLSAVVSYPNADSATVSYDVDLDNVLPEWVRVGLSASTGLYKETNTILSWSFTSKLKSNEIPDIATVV

[9] = anti-His antibody binders, primary screen, artefact control for SMM control protein annotation, biochemical, small-molecule microarray, 635 nm fluorescence (AID 1128); settings: anti-His Alexa647 antibody binding, higher = more signal;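 further: score merges feature fluorescence with signal-to-noise for each printed compound spot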
[10] = system: Human papillomavirus type 1a E7 protein (residues 1-88); test: HPV1a E7 small-molecule binders, primary screen, biochemical, small-molecule microarray, residues 1-88, 635 nm (AID 1129); settings: small-molecule microarray binding, fluorescence 635 nm; higher = more signal
[11] = molecular target: Focal adhesion kinase 1 (Homo sapiens) (UniProt Q05397); test: small-molecule microarray binders of FAK, primary screen, biochemical, 635/667 nm fluorescence, BSA, DTT (AID 1130); settings: PTK2 binding, 635 nm fluorescence, higher = more signal;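 further: composite of spot emission at 667 nm and signal to noise over triplicate slides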
Focal adhesion kinase 1 (Homo sapiens), sequence (Q05397 whole entry, looked up): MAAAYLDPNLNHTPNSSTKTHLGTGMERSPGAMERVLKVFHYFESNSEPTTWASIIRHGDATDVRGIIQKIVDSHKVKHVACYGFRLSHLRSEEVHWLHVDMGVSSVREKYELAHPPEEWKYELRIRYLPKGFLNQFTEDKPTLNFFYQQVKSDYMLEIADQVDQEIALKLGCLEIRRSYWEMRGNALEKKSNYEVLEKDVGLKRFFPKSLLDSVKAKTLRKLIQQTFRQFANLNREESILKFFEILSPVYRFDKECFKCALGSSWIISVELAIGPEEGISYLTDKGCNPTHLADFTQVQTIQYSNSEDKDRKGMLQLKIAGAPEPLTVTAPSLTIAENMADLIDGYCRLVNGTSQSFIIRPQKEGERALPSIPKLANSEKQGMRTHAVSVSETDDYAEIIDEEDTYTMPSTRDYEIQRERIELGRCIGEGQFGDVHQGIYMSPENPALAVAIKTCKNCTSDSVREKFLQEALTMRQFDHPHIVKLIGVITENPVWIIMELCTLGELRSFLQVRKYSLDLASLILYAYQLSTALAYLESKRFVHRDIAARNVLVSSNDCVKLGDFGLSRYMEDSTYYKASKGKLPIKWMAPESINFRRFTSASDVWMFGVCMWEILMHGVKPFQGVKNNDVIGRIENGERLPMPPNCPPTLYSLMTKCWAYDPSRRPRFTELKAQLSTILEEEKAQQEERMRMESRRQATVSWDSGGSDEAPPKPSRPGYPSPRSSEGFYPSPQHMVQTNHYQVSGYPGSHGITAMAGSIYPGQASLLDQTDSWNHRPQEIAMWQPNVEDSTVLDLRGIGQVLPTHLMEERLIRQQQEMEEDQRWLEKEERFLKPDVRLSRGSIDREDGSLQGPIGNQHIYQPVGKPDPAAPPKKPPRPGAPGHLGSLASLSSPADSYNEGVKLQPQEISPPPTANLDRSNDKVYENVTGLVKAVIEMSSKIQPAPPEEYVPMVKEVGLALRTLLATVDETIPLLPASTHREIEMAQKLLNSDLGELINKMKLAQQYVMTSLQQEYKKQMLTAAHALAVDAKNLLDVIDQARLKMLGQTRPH

[12] = system: Fibrinogen (Alexa647-labelled); test: fibrinogen binders on compound microarrays, profiling panel, artefact control for SMM control-protein annotation, biochemical, small-molecule microarray, 635/667 nm fluorescence (AID 1131); settings: fibrinogen-A647 binding fluorescence, higher = more signal;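 further: z-score merges 667 nm fluorescence with per-spot signal-to-noise over triplicate slides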
[13] = molecular target: Follistatin (Homo sapiens) (UniProt P19883); test: follistatin binders on small-molecule microarrays, primary screen, biochemical, small-molecule microarray, 635/667 nm fluorescence (AID 1132); settings: FST binding, 635 nm fluorescence, higher = more signal
Follistatin (Homo sapiens), sequence (P19883 whole entry, looked up): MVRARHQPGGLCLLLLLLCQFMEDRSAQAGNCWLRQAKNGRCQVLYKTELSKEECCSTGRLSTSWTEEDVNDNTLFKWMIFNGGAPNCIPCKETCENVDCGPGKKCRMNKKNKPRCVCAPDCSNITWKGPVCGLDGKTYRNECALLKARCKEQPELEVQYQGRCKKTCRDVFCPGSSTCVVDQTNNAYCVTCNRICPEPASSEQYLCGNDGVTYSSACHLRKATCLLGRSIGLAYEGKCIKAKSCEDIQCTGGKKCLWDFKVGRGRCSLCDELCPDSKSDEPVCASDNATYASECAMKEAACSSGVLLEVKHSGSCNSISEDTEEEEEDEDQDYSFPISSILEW

[14] = molecular target: Fibroblast growth factor 2 (Homo sapiens) (UniProt P09038); test: FGF2 binders on small-molecule microarrays, primary screen, biochemical, small-molecule microarray, 635/667 nm fluorescence (AID 1133); settings: small-molecule microarray binding, FGF2, fluorescence 635/667; higher = more signal
Fibroblast growth factor 2 (Homo sapiens), sequence (P09038 whole entry, looked up): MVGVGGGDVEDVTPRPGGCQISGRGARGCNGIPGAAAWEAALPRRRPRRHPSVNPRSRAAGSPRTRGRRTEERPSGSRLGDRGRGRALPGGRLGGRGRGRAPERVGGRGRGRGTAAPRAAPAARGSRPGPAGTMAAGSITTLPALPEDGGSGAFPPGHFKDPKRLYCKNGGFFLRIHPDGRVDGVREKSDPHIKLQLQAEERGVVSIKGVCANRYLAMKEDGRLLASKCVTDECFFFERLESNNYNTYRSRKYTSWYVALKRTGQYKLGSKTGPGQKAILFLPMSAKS

[15] = mitochondrial membrane potential change in A549 cells, profiling panel, cell-based, JC-1 fluorescence, basal, 24 h, 100 nL (AID 1138); settings: higher = more signal;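 further: A549 lung adenocarcinoma cells under basal conditions with no added stimulus; test concentration not given here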
Lefty1 = Lefty1 binders on small-molecule microarrays, primary screen, biochemical, small-molecule microarray, 635/667 nm fluorescence (AID 1139); settings: small-molecule microarray binding, fluorescence 635/667; higher = more signal
[16] = system: wheat germ agglutinin (Triticum aestivum), Alexa647-labelled; test: wheat germ agglutinin binders on compound microarrays, profiling panel, artefact control for SMM control-protein annotation, biochemical, small-molecule microarray, 635/667 nm fluorescence (AID 1140); settings: WGA-A647 binding, 635 nm fluorescence, higher = more signal;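 further: score merges 667 nm feature emission with signal to noise over triplicate slides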
[17] = molecular target: Luciferin 4-monooxygenase (Photinus pyralis) (UniProt P08659); test: firefly luciferase enzyme inhibitors, primary screen, biochemical, luminescence, purified enzyme, 2006 set (AID 1141); settings: SteadyGlo luminescence, 30 min, higher = more signal, called active from +8 up or from −8 down;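 further: cell-free assay with purified firefly luciferase at 100 ng per well in PBS; test concentration not given here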
Luciferin 4-monooxygenase (Photinus pyralis), sequence (P08659 whole entry, looked up): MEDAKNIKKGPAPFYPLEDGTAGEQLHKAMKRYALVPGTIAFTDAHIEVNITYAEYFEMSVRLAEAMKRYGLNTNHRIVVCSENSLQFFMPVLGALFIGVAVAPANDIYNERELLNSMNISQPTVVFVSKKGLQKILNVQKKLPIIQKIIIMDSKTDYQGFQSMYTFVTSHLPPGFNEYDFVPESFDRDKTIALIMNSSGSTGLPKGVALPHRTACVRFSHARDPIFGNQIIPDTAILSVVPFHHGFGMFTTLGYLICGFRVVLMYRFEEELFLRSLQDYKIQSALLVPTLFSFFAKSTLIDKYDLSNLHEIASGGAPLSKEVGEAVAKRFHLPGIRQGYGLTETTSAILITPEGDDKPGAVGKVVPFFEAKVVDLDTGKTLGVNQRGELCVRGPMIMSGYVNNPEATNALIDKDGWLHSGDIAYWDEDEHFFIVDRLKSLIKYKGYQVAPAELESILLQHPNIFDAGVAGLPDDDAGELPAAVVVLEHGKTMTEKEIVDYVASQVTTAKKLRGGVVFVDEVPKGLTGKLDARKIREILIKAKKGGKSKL

Albumin (Bos taurus), sequence (P02769 whole entry, looked up): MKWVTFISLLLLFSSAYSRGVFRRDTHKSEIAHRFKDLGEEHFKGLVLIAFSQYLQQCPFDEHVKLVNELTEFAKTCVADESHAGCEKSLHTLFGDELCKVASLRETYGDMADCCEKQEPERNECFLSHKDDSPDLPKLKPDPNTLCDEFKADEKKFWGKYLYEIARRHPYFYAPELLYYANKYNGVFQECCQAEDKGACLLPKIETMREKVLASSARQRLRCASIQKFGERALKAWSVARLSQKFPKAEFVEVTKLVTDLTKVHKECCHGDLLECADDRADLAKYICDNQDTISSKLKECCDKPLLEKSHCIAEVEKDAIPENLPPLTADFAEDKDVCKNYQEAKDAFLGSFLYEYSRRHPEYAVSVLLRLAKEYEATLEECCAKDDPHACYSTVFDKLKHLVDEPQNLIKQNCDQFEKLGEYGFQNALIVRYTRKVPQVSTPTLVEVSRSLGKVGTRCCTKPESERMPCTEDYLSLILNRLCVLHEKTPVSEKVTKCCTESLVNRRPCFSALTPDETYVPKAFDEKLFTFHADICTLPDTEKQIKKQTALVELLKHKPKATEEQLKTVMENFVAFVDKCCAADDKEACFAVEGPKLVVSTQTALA

Compound	composite z-score (Albumin (Bos taurus))	composite Z-score [1]	composite z-score [2]	composite z-score [3]	composite z-score [4]	composite z-score [5]	composite z-score [6]	composite z-score (Sam68 (KHDRBS1))	composite z-score [7]	composite z-score [8]	composite z-score [9]	composite z-score [10]	composite z-score [11]	composite z-score [12]	composite z-score [13]	composite z-score [14]	z-score [15]	composite z-score (Lefty1)	composite z-score [16]	z-score [17]
CCOC(=O)C[C@H]1[C@H](OC(=O)c2ccccc2-c2ccccc2)[C@@H](NC(=O)c2ccc3ccccc3n2)c2cc(OCCCO)ccc2N1C(=O)c1ccc2ccccc2n1	0.202	-0.293 (inactive)	-0.0647	-0.0626	0.0023	0.626	-0.283	0.498	0.422	0.762	1.22	0.374	0.281	0.74	0.474	0.202	0.481	0.659	0.0363	0.761 (inactive)
COC(=O)[C@@]1(Cc2ccc(F)cc2)[C@H]2c3cc(C(=O)N4CCCC4)n(CCc4c[nH]c5ccc(OC)cc45)c3C[C@H]2CN1C(=O)c1ccccc1	0.871	0.298 (inactive)	1.43	0.849	0.313	2.33	-0.143	0.929	-0.0865	1.09	2.4	1.22	2.48	0.845	0.685	0.6	-1.17	0.385	0.977	1.64 (inactive)
CC(C)(C)OC(=O)CC[C@]1(C(=O)O)N=C(c2ccc(OCCCO)cc2)O[C@H]1c1ccccc1	0.419	-0.179 (inactive)	0.318	-0.203	0.808	0.787	0.448	-0.612	-0.556	0.206	0.548	0.611	0.0043	0.284	0.329	-0.236	-0.132	0.0766	0.247	0.476 (inactive)
O=c1cccc(-c2cccc(Cl)c2)o1	0.271	1.25 (inactive)	-0.0164	-0.161	-0.0655	0.043	0.275	0.159	0.0809	0.164	0.417	1.11	0.682	0.2	-0.0992	-0.332	0.0374	-0.014	0.11	0.672 (inactive)
C=CCC(OC(C)=O)[C@@H]1[C@@H](N(Cc2cc3ccccc3o2)C(=O)c2ccc(C)cc2)c2cc(OCCCO)ccc2N1C(=O)Cc1ccc2ccccc2c1 (stereo not given in full)	0.324	0.0991 (inactive)	0.0311	-0.0077	-0.138	0.0465	-0.057	-0.366	0.208	-1.56	-0.631	-0.627	0.105	-0.638	0.119	-0.421	1.91	-0.281	-0.152	-1.72 (inactive)
COCCOC(=O)N1C(=O)[C@@]2(c3cc(C#CC4=CCCCC4)ccc31)[C@H](C(=O)N1CCN(c3ncccn3)CC1)[C@H]1C(=O)O[C@H](c3ccccc3)[C@H](c3ccccc3)N1[C@@H]2c1ccc(O)cc1	0.649	0.215 (inactive)	0.061	-0.0304	0.541	1.09	0.615	1.29	0.204	1.13	1.26	1.19	0.778	0.804	1.21	0.29	-1.05	0.819	1.11	-0.94 (inactive)
Cc1ccc(C(C)CC(O)C2C=CC3C(=O)N(c4ccccc4)C(=O)C3N2Nc2ccc(C(C)C)cc2)o1 (stereo not given)	0.935	-0.263 (inactive)	0.126	0.299	0.541	1.33	0.835	1.28	-0.527	1.15	0.953	1.16	0.423	0.59	0.75	-0.14	-0.678	-0.795	1.15	-0.528 (inactive)
C[C@]1(C(=O)O)c2ccccc2C(=O)N(Cc2ccccc2)[C@H]1c1ccc(CO)cc1	-0.408	0.174 (inactive)	-0.236	-0.0859	0.756	0.096	-0.581	-1.45	-1.48	-1.34	-1.17	-2.07	0.343	-2.48	-0.828	-1.33	0.686	-2.05	-1.37	-0.84 (inactive)
CCOC(=O)C1=CC[C@@H](c2ccccc2C(F)(F)F)N(S(=O)(=O)c2ccc(C)cc2)C1	0.959	0.917 (inactive)	0.694	0.311	0.411	1.57	0.95	1.1	-0.41	1.13	1.62	1.18	0.406	0.836	0.877	0.633	1.9	-0.356	0.989	0.515 (inactive)
CC(C)C(O)C1C=CC2C(=O)N(C)C(=O)C2N1N(c1ccccc1)c1ccccc1 (stereo not given)	0.736	0.491 (inactive)	-0.047	-0.0482	0.697	0.986	-0.37	-0.797	-1.17	-0.847	0.545	-0.735	0.523	0.597	-0.0394	-0.926	0.953	-0.852	0.357	0.734 (inactive)

Reference: PubChem BioAssay
